PTHR1 agonist – activates the human parathyroid hormone receptor PTHR1; Q03431; HEK293 GP2 PTHR1 cells, GloSensor cAMP luminescence, 1 h; Potency, µM (series often up to 115 µM), hits mostly activators; actives 0.075% (n = 410,000); AID 743266; note: nearly all actives have a fitted effect of over 55% in size
Target sequence (Q03431 whole entry, looked up): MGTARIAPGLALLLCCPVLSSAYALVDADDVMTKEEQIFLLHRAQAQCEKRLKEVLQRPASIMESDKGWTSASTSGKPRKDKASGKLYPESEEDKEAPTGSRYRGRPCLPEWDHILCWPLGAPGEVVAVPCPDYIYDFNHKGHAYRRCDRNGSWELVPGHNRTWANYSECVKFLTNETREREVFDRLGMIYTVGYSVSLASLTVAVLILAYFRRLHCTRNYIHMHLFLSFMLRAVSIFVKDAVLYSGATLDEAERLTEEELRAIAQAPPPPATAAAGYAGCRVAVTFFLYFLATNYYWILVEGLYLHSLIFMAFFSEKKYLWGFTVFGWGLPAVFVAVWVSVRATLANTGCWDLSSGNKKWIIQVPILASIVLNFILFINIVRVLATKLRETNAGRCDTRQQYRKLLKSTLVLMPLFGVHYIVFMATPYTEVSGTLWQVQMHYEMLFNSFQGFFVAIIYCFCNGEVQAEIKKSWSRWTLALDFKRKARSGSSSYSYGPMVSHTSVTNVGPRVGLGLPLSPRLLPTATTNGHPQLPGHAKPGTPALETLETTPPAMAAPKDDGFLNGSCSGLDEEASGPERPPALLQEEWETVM
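HEK-293-derived GP2 cells expressing PTHR1 and a GloSensor cAMP reporter, 3,000/well, plated overnight, given luciferin plus IBMX (each 0.5 mM as added) for 1 h at 37 °C, then compound for 1 h at 37 °C. Luminescence was read after 15 min at room temperature.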
GLP1R cytotox – cytotoxicity in counter-screen for GLP-1R inverse agonists; HEK293 cAMP-luciferase reporter cells, luminescence, 24 h; Potency, µM (doses to about 38.3 µM), hits mostly inhibitors; actives 0.13% (n = 410,000);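 note: loss of luciferase light is scored as toxicity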
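MLSMR compounds, 24 hr on cells at 37 deg C/5% CO2; luminescence after luciferase reagent (12 min RT). Inhibition counted as the undesired cytotoxic outcome.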
GLP1R ag – activates the human GLP-1 receptor; Potency, µM (top dose mostly 45.6 µM), actives largely listed as activators; AID 624172; HEK293 GLP-1R CRE-luciferase, luminescence, 4-6 h; cells express a hypersensitive GLP-1R form; actives 0.007% (n = 380,000)
TRHR ag – agonists of human TRH receptor | TRHR cells, calcium flux fluo-8, FDSS agonist mode | activation, % at 2 µM | actives 0.18% (n = 360,000) | AID 493084; in the data active = activation above about 30%
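Steps: seed TRHR cells overnight; add fluo-8 no-wash Ca dye, RT 30 min–1.5 h; record 10 s baseline; pin-transfer compounds; monitor fluorescence 1 cycle/s for the agonist window. Calcium increases flag candidate agonists.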
GLP-1R inv ag – inverse agonists of human GLP-1 receptor; P43220; HEK293 GLP-1R CRE-luciferase, luminescence, 24 h; GLP-1R form is constitutively active; Potency, µM (doses to about 38.3 µM), usual class: inhibitors; actives 1.6% (n = 410,000); AID 624417; note: nearly all actives have a fitted effect of over 55% in size
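qHTS in 1536-well format: reporter HEK293 cells expressing constitutive GLP-1R activity in DMEM + 10% Nu serum, 24 hr with compounds at 37 deg C, luminescence read after 12 min with detection reagent.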
TRHR enhancer – allosterically enhances the human TRH receptor; P34981; TRHR cells, fluo-8 calcium fluorescence, EC20 TRH enhancement; enhancement, % at 2 µM; actives 0.66% (n = 360,000); AID 493056; in the data active = enhancement above about 30%
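TRHR-expressing cells loaded with fluo-8 calcium dye were read kinetically (ex 480/em 530) during compound addition, then stimulated with an EC20 of TRH (10 nM final). Enhancement of the Gq-mediated intracellular calcium response was scored.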
Large screens that a line does not name were inactive. Sampled rows, rich in hits. Any-hit rate of the full collection: about 2.4%. Unless noted, calls come from the whole dose curve; as a rule, active = well fitted curve in the direction sought with a large enough effect; inconclusive = small, poorly fitted or top-dose-only effect, or another doubt; inactive = no such curve, though single readings can be large; an effect the other way counts as inactive or inconclusive.

CCOc1ccccc1NC(=O)c1c(NCc2sccc2C)sc2c1CCCCC2	none (no result: GLP1R ag)
Cc1ccccc1OCc1nc2ccccc2n1Cc1ccccc1Cl	GLP-1R inv ag 3.55µM (no result: GLP1R ag)
N#CNC(=Nc1ccccc1)SCc1ccc(C(=O)O)cc1	none
O=C(Nc1ccc(S(=O)(=O)N2CCCC2)cc1)c1cncc(Br)c1	none
CC1=C(CO)C(=O)OC([C@@H](C)C2CC[C@H]3C4C[C@H]5O[C@]56[C@@H](O)C=CC(=O)[C@]6(C)C4CC[C@]23C)C1 (stereo not given in full)	GLP1R cytotox 12.6µM
CC(C)/C=C1\CC/C(=C\c2ccc(N(C)C)cc2)C1=O	TRHR ag 94.3
COc1ccc(/C=C/C(=O)N2c3ccccc3Sc3ccc(C(F)(F)F)cc32)cc1	GLP-1R inv ag inconclusive, TRHR enhancer 33.5
O=C(N/N=C/c1c(F)cccc1Cl)C(=O)N1CCCCCC1	none
O=C(Nc1cccc(Cl)c1)OCCOc1ccccc1	GLP-1R inv ag inconclusive
C[C@@H]1CN([C@H](C)CO)C(=O)Cc2cc(NS(=O)(=O)c3ccc(Cl)cc3)ccc2O[C@H]1CN(C)Cc1ccc(C(F)(F)F)cc1	GLP-1R inv ag 10µM (no result: TRHR ag, TRHR enhancer)
COc1ccc(OC)c(NC(=O)CN(Cc2ccc(F)cc2)C2CCCCC2)c1	GLP-1R inv ag 3.55µM
CCOc1ccc(C2c3[nH]c4ccccc4c3CCN2C(=O)Cc2cccc(OCC)c2OCC)cc1 (stereo not given)	GLP-1R inv ag 6.31µM (no result: GLP1R ag)
CN(C)C(=O)c1cccc(-c2cnc3c(NC=O)cc(-c4ccc(N(C)C)cc4)cn23)c1	none (no result: TRHR ag, TRHR enhancer)
Cc1ccc(N(CC(=O)N/N=C/c2cc(C)n(-c3ccccc3C)c2C)S(C)(=O)=O)cc1	GLP-1R inv ag inconclusive, TRHR enhancer 33
CC(=O)c1ccc(S(=O)(=O)N(C)CC(=O)Nc2cc(C)on2)cc1	none
Cc1cccc(-c2cc3nc(C)cc(NCCCN(C)C)n3n2)c1	none
S=C(Nc1ccc(Nc2ccccc2)cc1)Nc1ccccn1	GLP1R cytotox inconclusive, GLP-1R inv ag 2.2µM
CCc1nc2c(OCC(=O)C(C)(C)C)cccn2c1N(C)C(=O)c1ccc(C)cc1	none (no result: TRHR ag, TRHR enhancer)
CC(C)(C)c1ccc(CSC2=Nc3ccccc3C3=NC(CC(=O)NCc4cccs4)C(=O)N23)cc1 (stereo not given)	GLP-1R inv ag 10µM (no result: GLP1R ag)
CSc1ccc(S(=O)(=O)NCCSc2ccccn2)cc1	none
CCOc1ccc(C(=O)NCC(=O)NCCOc2ccc(C)cc2)cc1	none
Cc1[nH]n(S(=O)(=O)Cc2ccccc2)c(=O)c1N=Nc1ccccc1Cl	none
CCC(=O)NNC(=O)CSc1nnc(-c2ccccc2)c(-c2ccccc2)n1	none
O=C(CSc1nnc(Cc2cccs2)n1CCc1ccccc1)N1CCCc2ccccc21	GLP-1R inv ag 10µM
CN(C(=O)Cc1c[nH]c2ccccc12)C(C(=O)Nc1ccc2c(c1)OCO2)c1ccccc1 (stereo not given)	GLP-1R inv ag inconclusive
COC(=O)c1cccc(C23CC4(C2)[C@H](CN(C)[C@@H]4c2ccccc2)C3c2ccccc2)c1 (stereo not given in full)	GLP-1R inv ag 8.91µM
O=C(Cc1ccc(NC(=O)C2CCCN(C(=O)C3CCCCC3)C2)cc1)Nc1cccc(C(=O)N2CCCC2)c1 (stereo not given)	none (no result: TRHR ag, TRHR enhancer)
Cc1ccccc1NC(=O)C1CCCN(c2nnc(N3CCCC3=O)s2)C1 (stereo not given)	none
CCC1=Nc2cc(C(=O)NCc3cccnc3)ccc2Sc2ccc(C)cc21	PTHR1 agonist inconclusive, GLP1R cytotox inconclusive, GLP-1R inv ag 1.78µM
O=C(/C=C/c1cccc2ccccc12)c1ccncc1	GLP1R cytotox inconclusive, GLP-1R inv ag 8.9µM
COc1ccc(N=C2C(=S)N(c3ccc(OC)cc3)C(=NS(=O)(=O)c3ccccc3)N2c2ccccc2)cc1	none (no result: TRHR ag, TRHR enhancer)
O=C(COc1ccccc1)NCc1ccc2c(c1)CCN2C(=O)c1ccccc1	none (no result: GLP1R ag)
COc1ccc(C(C(=O)NC2CCCCC2)N(C(=O)Cc2c[nH]c3ccccc23)c2ccccc2C)cc1OC (stereo not given)	GLP-1R inv ag inconclusive
O=C(NNc1ccc([N+](=O)[O-])cc1[N+](=O)[O-])c1ccco1	GLP1R cytotox 10µM
Cc1ccc(NC(=O)c2cc(S(=O)(=O)N3CCCCC3)ccc2N2CCOCC2)cc1S(=O)(=O)N(C)C	none (no result: TRHR ag, TRHR enhancer)
CCc1ccccc1N(CC)C(=O)c1cc2c(s1)-c1ccccc1OC2	GLP-1R inv ag 10µM
